From PubChem BioAssay (NCI)
Compounds without any hit were thinned out: in the full panel of roughly 79,000, 15% have a hit. Rule as the data show it: active = growth inhibition above about 70%; inactive = the rest.

Experiments:
[1] = NCI Yeast Anticancer Drug Screen. Data for the rad50 strain (AID 155);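 also: 0% = growth of vehicle-only cultures of the same strain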; conditions: S. cerevisiae rad50 strain growth inhibition; at 50.0 µM; active compounds read high
In short: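 Relative growth inhibition (compound vs vehicle) was measured in yeast with a defined repair-gene alteration.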

[2] = NCI Yeast Anticancer Drug Screen. Data for the mec2-1 strain (AID 157); conditions: S. cerevisiae mec2-1 strain, at 50.0 µM, active compounds read high
In short: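 Growth inhibition is read against vehicle-treated controls after compound exposure of the mec2-1 yeast strain, which is defective in DNA damage repair or cell cycle control.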

[3] = NCI Yeast Anticancer Drug Screen. Data for the sgs1 mgt1 strain (AID 161);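 also: 0% = growth of cultures given vehicle only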; conditions: S. cerevisiae sgs1 mgt1 strain, at 50.0 µM, active compounds read high
In short: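 Compounds are added to genetically altered yeast, and growth is compared with cultures given vehicle alone to give percent inhibition.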

[4] = NCI Yeast Anticancer Drug Screen. Data for the cln2 rad14 strain (AID 165);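 also: 0% = growth equal to vehicle treated cultures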; conditions: S. cerevisiae cln2 rad14 strain, at 50.0 µM, active compounds read high
In short: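 Growth inhibition, relative to vehicle-treated controls, is the read-out. The test organism is a yeast strain with defined genetic alterations, cln2 rad14.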

[5] = NCI Yeast Anticancer Drug Screen. Data for the bub3 strain (AID 167); conditions: S. cerevisiae bub3 mutant strain, at 50.0 µM, active compounds read high
In short: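 Screening used yeast with an engineered genetic alteration affecting cell cycle control. Compound-exposed cultures were compared with vehicle cultures, and reduced growth was taken as inhibition.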

[6] = NCI Yeast Anticancer Drug Screen. Data for the mlh1 rad18 strain (AID 175); conditions: S. cerevisiae mlh1 rad18 strain growth inhibition; at 50.0 µM; active compounds read high
In short: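 Cells of a genetically altered yeast strain, deficient in DNA damage repair, were treated with compound. Their growth was then compared with that of vehicle-treated cultures to give inhibition.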

Measured: growth inhibition

CCOC(=O)C(CCSC)(CCN(C)Cc1ccccc1)C(=O)OCC
inactive: [1] -23.1% | [2] -3.05% | [3] -6.9% | [4] -0.9% | [5] 8.85% | [6] -3.3%

O=C1CC2CCCC23CC2(CCN13)OCCO2 (stereo not drawn)
inactive: [1] -3.15% | [2] 0.7% | [3] -0.3% | [4] -27.4% | [5] -2.3% | [6] 6.35%

COc1ccc(S(=O)c2coc3ccccc3c2=O)cc1 (stereo not drawn)
inactive: [1] 32.4% | [2] -9.05% | [3] 28.1% | [4] 14.7% | [5] 28.1% | [6] 20.9%

O=S(=O)(Nc1ccccc1)c1cc(O)ccc1O
inactive: [1] -3.35% | [2] -11.2% | [3] -9.75% | [4] -12.1% | [5] -26.5% | [6] -9.85%

C#CCOC(=O)C(N)CC(N)=O (stereo not drawn)
inactive: [1] -13.8% | [2] -21.9% | [3] -40.6% | [4] -11.8% | [5] -26.6% | [6] -17.2%

CC(=O)OCN(C)N=Nc1ccc(C(C)=O)cc1
inactive: [1] -4.6% | [2] -11.3% | [3] -27.8% | [4] -22.7% | [5] 20.9% | [6] 5.45%

O=S(=O)(c1ccc(Br)cc1)N1CCN(S(=O)(=O)c2ccc(Br)cc2)CC1
inactive: [1] -24.4% | [2] -23.9% | [3] -35.2% | [4] -43.2% | [5] -23.4% | [6] -10.1%

Cn1cnc(=S)c2ccccc21
inactive: [1] -11% | [2] -12.8% | [3] -18.3% | [4] -6.05% | [5] 0.8% | [6] -29.1%

CCOC(=O)Nc1c2ccccc2c(NC(=O)OCC)c2cc(Cl)ccc12
inactive: [1] 4.2% | [2] -1.75% | [3] 3.75% | [4] 3.25% | [5] 2.85% | [6] 19.8%

COC(=O)C1OC2(CCCC3CC32)O[C@H]1C(=O)OC (stereo partly drawn)
inactive: [1] -8.35% | [2] -10.2% | [3] -20.6% | [4] -13.2% | [5] -13.8% | [6] 6.35%

CCOC(=O)CCc1nc2ccccc2[nH]1
inactive: [1] 0.6% | [2] -0.6% | [3] -0.3% | [4] 3.7% | [5] 0.5% | [6] -4.25%

CCCNC1=C(OC)C(=O)C(NCCC)=C(OC)C1=O
inactive: [1] -0.3% | [2] 6.8% | [3] 9.15% | [4] -47.5% | [5] 2% | [6] -9.15%

O=C(O)CSc1cc(Br)c(Br)cc1C(=O)O
inactive: [1] 6.05% | [2] -11.3% | [3] -0.85% | [4] 9.5% | [5] 9.8% | [6] -15.9%

COCC1OC(OC2(COC)OC(COC)C(OC)C2OC)C(OC)C(OC)C1OC (stereo not drawn)
inactive: [1] 22.1% | [2] -4.15% | [3] -9.2% | [4] -34.2% | [5] -18.1% | [6] 5.6%

O=C1CSc2nc3c(Cl)cc(Cl)cc3c(=O)n21
inactive: [1] 15.7% | [2] 24.6% | [3] 54.1% | [4] 8.2% | [5] 30.2% | [6] 46.1%

C/C(CC1CCCCC1)=N\NC(N)=O
inactive: [1] 0.25% | [2] 1.35% | [3] -5.8% | [4] 13.2% | [5] -10.9% | [6] -27.1%

CC(C)COP(C)(=O)C(N)(C(F)(F)F)C(F)(F)F (stereo not drawn)
inactive: [1] 10.9% | [2] 8% | [3] 35.6% | [4] 25.8% | [5] 40.1% | [6] -12.4%

c1ccc(CNc2cnccn2)cc1
inactive: [1] -20.5% | [2] 10.7% | [3] -7.75% | [4] -22.1% | [5] -3.7% | [6] -4.95%

Cc1ccc(S(=O)(=O)OC2C3OC(C)(C)OC3OC2C2CSC(=S)S2)cc1 (stereo not drawn)
inactive: [1] 0.3% | [2] -6.6% | [3] 10.1% | [4] -12.8% | [5] -25.3% | [6] 4%

O=C(CN=Cc1ccccc1O)NCc1ccccn1
inactive: [1] -10.7% | [2] -5.9% | [3] 10.7% | [4] 10.1% | [5] -21.9% | [6] 21.3%

C=C(C)C(=O)O[C@H]1CC2=C[C@@H](C[C@@]3(C)O[C@@H]3[C@H]3OC(=O)C(=C)[C@@H]31)OC2=O
inactive: [1] -8.35% | [2] 10.1% | [3] 22.2% | [4] 6.4% | [5] -10% | [6] -5.15%

CCNC(=O)C(C(=O)O)c1ccccc1 (stereo not drawn)
inactive: [1] 1.8% | [2] -5.55% | [3] 5.15% | [4] -21.1% | [5] -13.9% | [6] 5.2%

CCN(CC)CCCN1CCc2c([nH]c3ccccc23)C1c1cccnc1 (stereo not drawn)
inactive: [1] -4.2% | [2] -18.4% | [3] -0.3% | [4] 5.9% | [5] -18.1% | [6] -17.4%

CCc1cnccc1C
inactive: [1] 10.3% | [2] -14.9% | [3] -19.1% | [4] 6.25% | [5] 6.45% | [6] -9.75%

C=C(Cl)Cc1c(O)c2c(c(O)c1CC(=C)Cl)C(=O)c1ccccc1C2=O
inactive: [1] -39.2% | [2] -42.7% | [3] -50% | [4] 1.8% | [5] -18.1% | [6] -33.5%

CC(C)=CCC/C(C)=C/CNc1ncnc2c1ncn2C1OC(CO)C(O)C1O (stereo not drawn)
inactive: [1] -4.3% | [2] 13.7% | [3] 6.6% | [4] -37% | [5] 12.9% | [6] 27.6%

COc1cc(C2[C@H]3C(=O)N(c4ccc(Cc5ccc(N6C(=O)[C@@H]7ON(c8ccccc8)C(c8cc(OC)c(OC)c(OC)c8)[C@@H]7C6=O)cc5)cc4)C(=O)[C@H]3ON2c2ccccc2)cc(OC)c1OC (stereo partly drawn)
inactive: [1] -2.25% | [2] 5.2% | [3] 3.75% | [4] 27.5% | [5] 25.9% | [6] -6.3%

N#C/C(=C/N1C(=O)/C(=C/c2ccc([N+](=O)[O-])cc2)SC1=S)C(N)=O
inactive: [1] 45% | [2] 56.5% | [3] 63.4% | [4] 54.3% | [5] 45% | [6] 42%

O=C1CCC2(CC1)Cc1ccccc1C2O (stereo not drawn)
inactive: [1] -8.75% | [2] -8.45% | [3] 18% | [4] 29.4% | [5] -9.35% | [6] -5.5%

COC(=O)C1Cc2ccccc2C1=O (stereo not drawn)
inactive: [1] -1.75% | [2] -13.2% | [3] -14.8% | [4] -40.5% | [5] -11.8% | [6] -6.45%

C=C1C(=O)O[C@H]2C[C@@H]1C(=O)CC(C)CCCC(C)=CCC[C@@]2(C)O (stereo partly drawn)
inactive: [1] 24.4% | [2] 7.65% | [3] 15.2% | [4] 11.2% | [5] -0.1% | [6] -49.4%

CCOC(=O)c1cc(NC(C)=O)c(C)n1C
inactive: [1] -5.4% | [2] 8.6% | [3] -3.45% | [4] -26.6% | [5] 11.1% | [6] 16.4%

OCC(CO)(CO)COCC(CO)(CO)CO
inactive: [1] 8.5% | [2] -25.1% | [3] 6.75% | [4] 10% | [5] -12.3% | [6] 13.1%

Cc1cc(C)c(C)c(CC(C)(CI)CI)c1C
inactive: [1] 20.3% | [2] -13.2% | [3] -4.7% | [4] 0.65% | [5] -8.05% | [6] -3.6%

CCCCS(=O)(=O)N(CCC)CCC
inactive: [1] 9.55% | [2] -13.6% | [3] 5.25% | [4] -18.1% | [5] -3.95% | [6] -13.3%

CC(CCl)NC(=O)Nc1cccc2c1CCCC2 (stereo not drawn)
inactive: [1] -12.5% | [2] 0.3% | [3] -3.9% | [4] -36% | [5] -2.6% | [6] 18.8%

O=C(Nc1ccccc1C(=O)N/N=C/c1ccc(Cl)cc1)c1ccccc1Cl
inactive: [1] 49.2% | [2] 27.9% | [3] 22.6% | [4] 29.6% | [5] 42.1% | [6] 25.8%

CC(C)N(C(=O)C12C3C4C5(C#N)C3C1(C#N)C5C42C#N)C(C)C (stereo not drawn)
inactive: [1] -10.4% | [2] -9.9% | [3] -21.8% | [4] 1.5% | [5] -0.7% | [6] -27.4%
